Targets include FBLIM1; FBXL21; FASN; FCF1; FGF23; FIZ1; FKBP10; FKTN; FKBPL.
Common to all, as to assay: pooled miR-30 sensor sort-seq; sequence = guide strand
What all share (settings): shRNA
Also: reference of the scale not given here.

For the sequence TTTCATGGAAGTTTCTTCCCAT, the sensor-assay potency score (higher = more potent) with FBLIM1 came to 0.731.

With TTAACATGAGTCTCGCTTGAGA, the sensor-assay potency score (higher = more potent) with FBXL21 is -0.687.

In the assay with FASN, TTCTTTGATGCACTGTCCCCTC gave a sensor-assay potency score (higher = more potent) of -0.75.

TTTCTCAACAGGTTCTGCCGGG gave a sensor-assay potency score (higher = more potent) with FBLIM1 of 0.497.

For TTTAATGATCTGCTGAATGAGA, the sensor-assay potency score (higher = more potent) with FBXL21 was -0.579.

In the case of TTGTACTCGGCGGAGGACGTGC, in the assay with FASN, the sensor-assay potency score (higher = more potent) is -0.733.

In turn, TTTCTCACAGATACGCTCCATG displayed a sensor-assay potency score (higher = more potent) with FASN of -0.419.

In the assay with FASN, TAGCCCACGAGTGTCTCGGGGT displayed a sensor-assay potency score (higher = more potent) of -0.532.

As for TTCATAGGTGACTTCCAGCAGC, in the assay with FASN, the sensor-assay potency score (higher = more potent) is -0.213.

The sequence TCCACGAACTCAAACACCGGGG had a sensor-assay potency score (higher = more potent) with FASN of -1.02.

TACTTTCCCGTCGCATACCTGG yielded a sensor-assay potency score (higher = more potent) in the assay with FASN of -1.06.

As for TCGACAGACAGGAGGATCCTGC, the sensor-assay potency score (higher = more potent) in the assay with FBLIM1 was -0.78.

TTGCACACCAGGAGGTCGGCGC gave a sensor-assay potency score (higher = more potent) in the assay with FASN of -0.835.

In the assay with FASN, TTCCTCGGAGTGAATCTGGGTT had a sensor-assay potency score (higher = more potent) of 0.14.

As for TTCAGCTTGCCGGACCGCCGGG, the sensor-assay potency score (higher = more potent) in the assay with FASN was -0.801.

Consider TTGACAGCAGCCAAGTCGCGGA, for which, in the assay with FASN, the sensor-assay potency score (higher = more potent) was -0.675.

In the assay with FASN, TTGTTGACATTGTACTCGGCGG came in with a sensor-assay potency score (higher = more potent) of -1.03.

Turning to TTCTCAACAGGTTCTGCCGGGG, the sensor-assay potency score (higher = more potent) with FBLIM1 was -0.331.

In the assay with FBLIM1, TAGACAGGAAACTCTGGCCCAG had a sensor-assay potency score (higher = more potent) of -0.916.

For the sequence TAATAAACCAGTAGACAGGAAA, the sensor-assay potency score (higher = more potent) in the assay with FBLIM1 was -1.08.

As for TTCATGGTCGCATACTTCCTTG, in the assay with FCF1, the sensor-assay potency score (higher = more potent) is -1.25.

TGGATCTGCAGGTGGTAGCTGT came in with a sensor-assay potency score (higher = more potent) with FGF23 of -0.923.

For TTGAAGTCGCGCTCGCAGCGCG, the sensor-assay potency score (higher = more potent) with FIZ1 was -0.792.

In the assay with FKBP10, TTGAAGATTAGCACGGCAGAGC had a sensor-assay potency score (higher = more potent) of -0.871.

ATAGCTTGAATCAAACTTCTTG yielded a sensor-assay potency score (higher = more potent) with FKBP10 of 0.371.

The sequence TTTGCAGATATAGTGCAGGGGG showed a sensor-assay potency score (higher = more potent) in the assay with FKTN of -0.241.

For TGACACATGGACTCCAAGCATT, the sensor-assay potency score (higher = more potent) with FKBPL was -1.29.

In the assay with FKTN, TTGTTTAATGTTTTCGCTGCTA displayed a sensor-assay potency score (higher = more potent) of 0.0989.

Regarding AACAGCTTCTCGCACTCGGAGC, in the assay with FIZ1, the sensor-assay potency score (higher = more potent) was -1.76.

For TCTCGCACTCGGAGCAGCCGAA, the sensor-assay potency score (higher = more potent) with FIZ1 was -1.41.

In the assay with FIZ1, TAGATCAGTCCATTCTACTGGG returned a sensor-assay potency score (higher = more potent) of 0.523.

As to TTGATCAGCCAACCAGAGCCGA, in the assay with FKBP10, the sensor-assay potency score (higher = more potent) was -0.877.

Sequence TTCCTTCTCGCTAGTCTCCAGC displayed a sensor-assay potency score (higher = more potent) with FKBPL of -1.31.

ATCTTCTTGACAAAGCTCCCAT displayed a sensor-assay potency score (higher = more potent) with FKBPL of -0.554.

Consider TTTCGGTAGGAGGGTCTCGGGG, for which the sensor-assay potency score (higher = more potent) with FKBPL was -1.79.

Sequence TCGTCGACTGTGATCTTGCCGT displayed a sensor-assay potency score (higher = more potent) with FKBP10 of -0.799.

Sequence TAGACAAGTTCCACTGCTCAGC displayed a sensor-assay potency score (higher = more potent) with FKTN of -0.942.

Take ATTTTGACAAACCAGCTCCATT: the sensor-assay potency score (higher = more potent) with FKTN is -1.46.

In the assay with FIZ1, TTCTCGCACTCGGAGCAGCCGA came in with a sensor-assay potency score (higher = more potent) of -1.7.

Regarding TCAAACAGCAGCACAGCACTGC, in the assay with FKBP10, the sensor-assay potency score (higher = more potent) came to 0.521.

TTGAGTATGCTCTAGAATTTGG yielded a sensor-assay potency score (higher = more potent) with FKBPL of -0.551.

In the case of TAGCTGGTGTCGAAGAAGGTGC, the sensor-assay potency score (higher = more potent) with FKBP10 is -0.841.

The sequence TGGTTGGCTAGGTTGAAGCTGT returned a sensor-assay potency score (higher = more potent) with FIZ1 of -0.915.

Turning to TATGGTTTTCTCAGGGTCCTGC, the sensor-assay potency score (higher = more potent) in the assay with FKBP10 worked out at 0.0683.

With TACTTCTTCTACAAAGTGCATT, in the assay with FKTN, the sensor-assay potency score (higher = more potent) was -0.78.

In the assay with FIZ1, TTGAGGTAGCACTCGTGGCGGA yielded a sensor-assay potency score (higher = more potent) of -0.466.

In the case of TGAGCGGAACAGCTTCTCGCAC, the sensor-assay potency score (higher = more potent) in the assay with FIZ1 is -1.25.

On to TAGTTAGCTCTGTCCAGCCCTC, for which, in the assay with FKBPL, the sensor-assay potency score (higher = more potent) is -1.24.

Take TTGAATCAAACTTCTTGCCATC: the sensor-assay potency score (higher = more potent) with FKBP10 is -0.96.

Regarding TAATCTTCCTTCTCTCTCCAGG, the sensor-assay potency score (higher = more potent) with FKBP10 is -0.239.

In the assay with FKBPL, TAATCTGAATAACTGAATCAAG gave a sensor-assay potency score (higher = more potent) of -1.19.

TCTATCGCCAGCACCTTCTTGA had a sensor-assay potency score (higher = more potent) with FKBPL of 0.068.

Sequence TTCCTCACCTTGACACATGGAC showed a sensor-assay potency score (higher = more potent) in the assay with FKBPL of -0.29.

In the case of TTCCTTGTTCCACACATCCAGC, in the assay with FKBP10, the sensor-assay potency score (higher = more potent) was -1.14.

In the assay with FIZ1, TTGAAGGGCTTCACGTCGGTGT came in with a sensor-assay potency score (higher = more potent) of 0.144.

Take TAGCTTGAATCAAACTTCTTGC: the sensor-assay potency score (higher = more potent) in the assay with FKBP10 is 0.0257.

Regarding TGAAGCTGTGCTTGAAACCCTT, in the assay with FIZ1, the sensor-assay potency score (higher = more potent) is -0.439.

Turning to TTGGCATGAAGGACAGTTCGTT, the sensor-assay potency score (higher = more potent) with FKBPL was 0.00211.

In the assay with FKBPL, ATGAAGGACAGTTCGTTCTGGA came in with a sensor-assay potency score (higher = more potent) of 0.322.

In turn, TAGCTGGACAGCGTCCTTCGGG came in with a sensor-assay potency score (higher = more potent) with FKBP10 of -1.26.

The record behind these values is the OligoGym collection.
